# According to the supplement of paper PMC8371130:
# Where a name gives a salt, the structure may show the parent alone.
# Test system: HL-1
# Experiment: relative cell viability (CellTiter-Glo) vs DMSO control (% of DMSO control); higher = more viable cells
# Settings: oxygen condition: normoxia 72 h; 40 nM
# Outline: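 Cell viability was determined from CellTiter-Glo luminescence, expressed relative to vehicle-treated control cells. The cells were HL-1 mouse atrial cardiomyocytes, plated at 1000 cells per well in 384-well plates with compounds at 40, 200, 1000 or 5000 nM in 0.01% DMSO. One day after plating, they underwent 48 h of hypoxia (1% O2) in a hypoxic workstation followed by 24 h of reoxygenation in a normal incubator, or were kept in normoxia for an equal time.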
row,Structure (SMILES),relative cell viability
1,Cc1onc(-c2ccccc2)c1C(=O)N[C@@H]1C(=O)N2[C@@H]1SC(C)(C)[C@@H]2C(=O)O [Oxacillin sodium monohydrate],103
2,O=C(CCCCCCC(=O)Nc1ccccc1)NO [Vorinostat],103
3,CC1CCc2c(N3CCC(O)CC3)c(F)cc3c(=O)c(C(=O)O)cn1c23 (centres undefined) [Nadifloxacin],104
4,CCN(CCCc1ccccc1)CCCc1ccccc1 [Alverine Citrate],102
5,CC(=O)O[C@H]1C[C@@H]2CC[C@@H]3[C@H](CC[C@@]4(C)[C@H]3C[C@H]([N+]3(C)CCCCC3)[C@@H]4OC(C)=O)[C@@]2(C)C[C@@H]1N1CCCCC1 [Vecuronium Bromide],112
6,CNCCC(Oc1ccc(C(F)(F)F)cc1)c1ccccc1 (centres undefined) [Fluoxetine  HCl],104
7,CCCNC(C)C(=O)Nc1ccccc1C (centres undefined) [Prilocaine],92.2
8,Cc1c(N(C)C)c(=O)n(-c2ccccc2)n1C [Amidopyrine],107
9,CCCCN1CCCCC1C(=O)Nc1c(C)cccc1C (centres undefined) [Bupivacaine hydrochloride],105
10,O=C1c2c(O)ccc(O)c2C(=O)c2c(NCCNCCO)ccc(NCCNCCO)c21 [Mitoxantrone Hydrochloride],4.75
11,CO[C@H]1C[C@@H]2CC[C@@H](C)[C@@](O)(O2)C(=O)C(=O)N2CCCC[C@H]2C(=O)O[C@H]([C@H](C)C[C@@H]2CC[C@@H](OC(=O)C(C)(CO)CO)[C@H](OC)C2)CC(=O)[C@H](C)/C=C(\C)[C@@H](O)[C@@H](OC)C(=O)[C@H](C)C[C@H](C)/C=C/C=C/C=C/1C [Temsirolimus],60.2
12,C[C@@H]1C[C@H]2[C@@H]3C[C@H](F)C4=CC(=O)C=C[C@]4(C)[C@@]3(F)[C@@H](O)C[C@]2(C)[C@@]1(O)C(=O)CO [Flumethasone],96.3
13,C#C[C@]1(OC(C)=O)CC[C@H]2[C@@H]3CCC4=C[C@@H](OC(C)=O)CC[C@@H]4[C@H]3CC[C@@]21C [Ethynodiol diacetate],104
14,CS(=O)(=O)c1ccc(C2=C(c3ccccc3)C(=O)OC2)cc1 [Rofecoxib],105
15,NS(=O)(=O)c1cc2c(cc1Cl)N=C(CSCc1ccccc1)NS2(=O)=O [Benzthiazide],99.7
16,CC[C@H]1OC(=O)[C@H](C)[C@@H](O[C@H]2C[C@@](C)(OC)[C@@H](O)[C@H](C)O2)[C@H](C)[C@@H](O[C@@H]2O[C@H](C)C[C@H](N(C)C)[C@H]2O)[C@](C)(O)C[C@@H](C)/C(=N\OCOCCOC)[C@H](C)[C@@H](O)[C@]1(C)O [Roxithromycin],101
17,CC1=C(/C=C/C(C)=C/C=C/C(C)=C/C(=O)O)C(C)(C)CCC1 [Tretinoin],112
18,CCOC(=O)OC(C)OC1=C(C(=O)Nc2ccccn2)N(C)S(=O)(=O)c2ccccc21 (centres undefined) [Ampiroxicam],101
19,CC(O)(P(=O)(O)O)P(=O)(O)O [Etidronate],95.1
20,COC(=O)[C@H](c1ccccc1Cl)N1CCc2sccc2C1 [Clopidogrel],108

row,Structure (SMILES),relative cell viability
1,C[C@H](CCC(=O)O)[C@H]1CC[C@H]2[C@@H]3[C@@H](O)C[C@@H]4C[C@H](O)CC[C@]4(C)[C@H]3CC[C@]12C [Ursodiol],99.7
2,C[C@@H](O[C@H]1OCCN(Cc2nn(P(=O)(O)O)c(=O)[nH]2)[C@H]1c1ccc(F)cc1)c1cc(C(F)(F)F)cc(C(F)(F)F)c1 [Fosaprepitant dimeglumine],113
3,CC(=O)Oc1ccc(C(c2ccc(OC(C)=O)cc2)c2ccccn2)cc1 [Bisacodyl],101
4,Cc1cc(N)c2ccccc2[n+]1CCCCCCCCCC[n+]1c(C)cc(N)c2ccccc21 [Dequalinium chloride],93.3
5,CC1CNc2c(cccc2S(=O)(=O)N[C@@H](CCCNC(=N)N)C(=O)N2CC[C@@H](C)C[C@@H]2C(=O)O)C1 (some centres undefined) [Argatroban],97.3
6,CCCCNc1cc(C(=O)O)cc(S(N)(=O)=O)c1Oc1ccccc1 [Bumetanide],105
7,CCCCC(=O)O[C@H]1CC[C@H]2[C@@H]3CCc4cc(O)ccc4[C@H]3CC[C@]12C [Estradiol valerate],98.8
8,C[C@@](Cc1ccc(O)c(O)c1)(NN)C(=O)O [Carbidopa],96.4
9,O=c1[nH]cc(F)c(=O)[nH]1 [Adrucil],96.6
10,COc1ccccc1N1CCN(CC(O)COc2cccc3ccccc23)CC1 (centres undefined) [Naftopidil],102
11,OC(CCN1CCCC1)(c1ccccc1)C1CCCCC1 (centres undefined) [Procyclidine HCl],101
12,COc1ccc2cc1Oc1ccc(cc1)C[C@H]1c3c(cc4c(c3Oc3cc5c(cc3OC)CCN(C)[C@@H]5C2)OCO4)CCN1C [Cepharanthine],99.4
13,C=C1CC[C@H](O)C/C1=C/C=C1\CCC[C@]2(C)[C@@H]([C@H](C)/C=C/[C@H](C)C(C)C)CC[C@@H]12 [Vitamin D2],107
14,COc1cccc2c1C(=O)c1c(O)c3c(c(O)c1C2=O)C[C@@](O)(C(=O)CO)C[C@@H]3O[C@H]1C[C@H](N)[C@H](O)[C@H](C)O1 [Doxorubicin],63
15,CCOC(=O)c1c(C)n(C)c2ccc(O)cc12 [Mecarbinate],101
16,O=C(c1ccc(OCCN2CCCCC2)cc1)c1c(-c2ccc(O)cc2)sc2cc(O)ccc12 [Evista],112
17,CC(=O)O[C@H]1CC[C@@]2(C)C(=CC[C@@H]3[C@@H]2CC[C@]2(C)C(c4cccnc4)=CC[C@@H]32)C1 [Abiraterone Acetate],97.2
18,CN(Cc1cc(Br)cc(Br)c1N)C1CCCCC1 [Bromhexine HCl],104
19,C#CCN[C@@H]1CCc2ccccc21 [Rasagiline mesylate],93.3
